Where a chain is given by its changes, count along the chain named.
Experiments:
Test in all cases: PBM; 200 nM protein, PBS
Details in all cases: dsDNA, one strand shown
NKX2-6 [1] = biological target: T1, NKX2-6 (Homo sapiens, UniProt A6NCS4 118-204)
T1 sequence: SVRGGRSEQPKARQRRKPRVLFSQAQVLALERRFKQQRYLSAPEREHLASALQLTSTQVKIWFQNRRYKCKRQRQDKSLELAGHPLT

NKX2-6 [2] = biological target: T2, NKX2-6 (Homo sapiens, UniProt A6NCS4 118-204, F151L)
T2 sequence: T1 sequence with F34L

PAX4 [3] = biological target: T3, PAX4 (Homo sapiens, UniProt O43316 9-242, F177Y)
T3 sequence: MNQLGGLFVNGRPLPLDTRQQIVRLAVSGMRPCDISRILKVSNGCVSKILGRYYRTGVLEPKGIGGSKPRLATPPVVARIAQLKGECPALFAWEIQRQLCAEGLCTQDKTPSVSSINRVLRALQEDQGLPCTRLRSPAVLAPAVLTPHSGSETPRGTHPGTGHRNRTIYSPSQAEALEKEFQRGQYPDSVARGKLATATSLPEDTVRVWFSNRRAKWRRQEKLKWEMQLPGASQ

PAX4 [4] = biological target: T4, PAX4 (Homo sapiens, UniProt O43316 9-242, R227W)
T4 sequence: T3 sequence with Y169F, R219W

HOXD13 = HOXD13 (Homo sapiens, UniProt P35453 263-343)
HOXD13, sequence (P35453 263-343): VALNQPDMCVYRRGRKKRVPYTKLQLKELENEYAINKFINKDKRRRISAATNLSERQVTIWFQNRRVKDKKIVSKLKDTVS

PITX2 = PITX2 (Homo sapiens, UniProt Q99697 72-157)
CRX = CRX (Homo sapiens, UniProt O43186 26-111, R41L)
CRX, sequence (O43186 26-111 R41L): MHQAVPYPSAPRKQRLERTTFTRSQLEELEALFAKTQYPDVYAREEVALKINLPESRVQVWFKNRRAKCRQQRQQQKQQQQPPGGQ

Sequence: GACCACTC
- binding signal (NKX2-6 [1]): 12.3 upbm affinity estimate (log intensity, higher = more binding, comparable within an allelic series)
- binding signal (NKX2-6 [2]): 9.92 upbm affinity estimate (log intensity, higher = more binding, comparable within an allelic series)

Sequence: ACGGGACT
- binding signal (NKX2-6 [1]): 9.76 upbm affinity estimate (log intensity, higher = more binding, comparable within an allelic series)
- binding signal (NKX2-6 [2]): 9.42 upbm affinity estimate (log intensity, higher = more binding, comparable within an allelic series)

Sequence: AGTATGTA
- binding signal (NKX2-6 [1]): 11.6 upbm affinity estimate (log intensity, higher = more binding, comparable within an allelic series)
- binding signal (NKX2-6 [2]): 9.91 upbm affinity estimate (log intensity, higher = more binding, comparable within an allelic series)

Sequence: AAGTACTG
- binding signal (NKX2-6 [1]): 12.7 upbm affinity estimate (log intensity, higher = more binding, comparable within an allelic series)
- binding signal (NKX2-6 [2]): 10.3 upbm affinity estimate (log intensity, higher = more binding, comparable within an allelic series)

Sequence: ATGCCCTG
- binding signal (NKX2-6 [1]): 9.6 upbm affinity estimate (log intensity, higher = more binding, comparable within an allelic series)
- binding signal (NKX2-6 [2]): 9.34 upbm affinity estimate (log intensity, higher = more binding, comparable within an allelic series)

Sequence: CAGCTCAG
- binding signal (NKX2-6 [1]): 9.47 upbm affinity estimate (log intensity, higher = more binding, comparable within an allelic series)
- binding signal (NKX2-6 [2]): 9.39 upbm affinity estimate (log intensity, higher = more binding, comparable within an allelic series)

Sequence: CACCGCGC
- binding signal (NKX2-6 [1]): 8.99 upbm affinity estimate (log intensity, higher = more binding, comparable within an allelic series)
- binding signal (NKX2-6 [2]): 9.25 upbm affinity estimate (log intensity, higher = more binding, comparable within an allelic series)

Sequence: AACCGGAG
- binding signal (NKX2-6 [1]): 9.55 upbm affinity estimate (log intensity, higher = more binding, comparable within an allelic series)
- binding signal (NKX2-6 [2]): 9.32 upbm affinity estimate (log intensity, higher = more binding, comparable within an allelic series)

Sequence: ATCACTCA
- binding signal (NKX2-6 [1]): 12.1 upbm affinity estimate (log intensity, higher = more binding, comparable within an allelic series)
- binding signal (NKX2-6 [2]): 9.9 upbm affinity estimate (log intensity, higher = more binding, comparable within an allelic series)

Sequence: CGTCTGGC
- binding signal (NKX2-6 [1]): 9.46 upbm affinity estimate (log intensity, higher = more binding, comparable within an allelic series)
- binding signal (NKX2-6 [2]): 9.41 upbm affinity estimate (log intensity, higher = more binding, comparable within an allelic series)

Sequence: AGACGCTG
- binding signal (NKX2-6 [1]): 9.21 upbm affinity estimate (log intensity, higher = more binding, comparable within an allelic series)
- binding signal (NKX2-6 [2]): 9.48 upbm affinity estimate (log intensity, higher = more binding, comparable within an allelic series)

Sequence: CCAGAATC
- binding signal (NKX2-6 [1]): 9.71 upbm affinity estimate (log intensity, higher = more binding, comparable within an allelic series)
- binding signal (NKX2-6 [2]): 9.51 upbm affinity estimate (log intensity, higher = more binding, comparable within an allelic series)

Sequence: CCGCGTTC
- binding signal (NKX2-6 [1]): 9.4 upbm affinity estimate (log intensity, higher = more binding, comparable within an allelic series)
- binding signal (NKX2-6 [2]): 9.39 upbm affinity estimate (log intensity, higher = more binding, comparable within an allelic series)

Sequence: GGCCCGTA
- binding signal (NKX2-6 [1]): 9.15 upbm affinity estimate (log intensity, higher = more binding, comparable within an allelic series)
- binding signal (NKX2-6 [2]): 9.45 upbm affinity estimate (log intensity, higher = more binding, comparable within an allelic series)

Sequence: AAAGAGGG
- binding signal (NKX2-6 [1]): 11.6 upbm affinity estimate (log intensity, higher = more binding, comparable within an allelic series)
- binding signal (NKX2-6 [2]): 9.79 upbm affinity estimate (log intensity, higher = more binding, comparable within an allelic series)

Sequence: GTAAATTA
- binding signal (PAX4 [3]): 11 upbm affinity estimate (log intensity, higher = more binding, comparable within an allelic series)

Sequence: GAAATTAA
- binding signal (PAX4 [3]): 10.9 upbm affinity estimate (log intensity, higher = more binding, comparable within an allelic series)
- binding signal (PAX4 [4]): 10.9 upbm affinity estimate (log intensity, higher = more binding, comparable within an allelic series)

Sequence: AAATTAGA
- binding signal (PAX4 [4]): 10.9 upbm affinity estimate (log intensity, higher = more binding, comparable within an allelic series)

Sequence: TATATGCA
- binding signal (HOXD13): 10.8 upbm affinity estimate (log intensity, higher = more binding, comparable within an allelic series)

Sequence: CTATCGCC
- binding signal (PITX2): 8.13 upbm affinity estimate (log intensity, higher = more binding, comparable within an allelic series)

Sequence: TATTGCGA
- binding signal (HOXD13): 10.6 upbm affinity estimate (log intensity, higher = more binding, comparable within an allelic series)

Sequence: TAACTAAA
- binding signal (HOXD13): 10.7 upbm affinity estimate (log intensity, higher = more binding, comparable within an allelic series)

Sequence: GGTCTTTA
- binding signal (PITX2): 9.73 upbm affinity estimate (log intensity, higher = more binding, comparable within an allelic series)

Sequence: GACGTTTA
- binding signal (HOXD13): 10.7 upbm affinity estimate (log intensity, higher = more binding, comparable within an allelic series)

Sequence: CGAGATTA
- binding signal (PITX2): 12.3 upbm affinity estimate (log intensity, higher = more binding, comparable within an allelic series)
- binding signal (CRX): 12.4 upbm affinity estimate (log intensity, higher = more binding, comparable within an allelic series)

Sequence: GATAAGCC
- binding signal (PITX2): 12.3 upbm affinity estimate (log intensity, higher = more binding, comparable within an allelic series)
- binding signal (CRX): 12.4 upbm affinity estimate (log intensity, higher = more binding, comparable within an allelic series)

Sequence: TGGCTTAA
- binding signal (PITX2): 12.3 upbm affinity estimate (log intensity, higher = more binding, comparable within an allelic series)
- binding signal (CRX): 11.5 upbm affinity estimate (log intensity, higher = more binding, comparable within an allelic series)

Sequence: ACACAATA
- binding signal (HOXD13): 10.6 upbm affinity estimate (log intensity, higher = more binding, comparable within an allelic series)

Sequence: AATGAGTA
- binding signal (HOXD13): 10.8 upbm affinity estimate (log intensity, higher = more binding, comparable within an allelic series)

Sequence: GATGAGCC
- binding signal (PITX2): 9.56 upbm affinity estimate (log intensity, higher = more binding, comparable within an allelic series)

Sequence: CGGATTTA
- binding signal (PITX2): 12.3 upbm affinity estimate (log intensity, higher = more binding, comparable within an allelic series)
- binding signal (CRX): 12.3 upbm affinity estimate (log intensity, higher = more binding, comparable within an allelic series)

Sequence: TATTTAGA
- binding signal (HOXD13): 10.6 upbm affinity estimate (log intensity, higher = more binding, comparable within an allelic series)

Sequence: CGATTTAA
- binding signal (HOXD13): 10.9 upbm affinity estimate (log intensity, higher = more binding, comparable within an allelic series)

— paper PMC11006913
